# The list is not random: actives were taken first. Their share in the collection is about 12%.
# Pf growth 48h = Primary qHTS for delayed death inhibitors of the malarial parasite plastid, 48 hour incubation; P. falciparum luciferase growth in erythrocytes, 48 h; Potency, µM (doses to about 28.7 µM), without a hit: at the top dose activity change, negative = inhibition, usual class: inhibitors; actives 5.9% (n = 310,000); also: % is scaled to controls: 0 for no effect and ±100 for the full control effect
#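 A one-generation exposure of luciferase-tagged malaria parasites in RPMI 1640/Albumax erythrocyte culture, 37 C and 5% CO2. Inhibition is inferred from decreased luminescence after adding detection reagent.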
# Pf growth 96h = Primary qHTS for delayed death inhibitors of the malarial parasite plastid, 96 hour incubation. P. falciparum luciferase reporter growth, 96 h. Potency, µM (doses to about 28.7 µM), for the others: at the top dose activity change, negative = inhibition, actives largely listed as inhibitors. actives 6.9% (n = 320,000). AID 504834, 2011; also: % is scaled to controls: 0 for no effect and ±100 for the full control effect
#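 Infected RBCs, 2% Hct / 0.05% parasitemia final; luciferase-reporter P. falciparum; cpd 96 h, 37 C, 5% CO2; luciferase detection reagent; luminescence.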
# SARS PLP yeast = qHTS of Yeast-based Assay for SARS-CoV PLP; S. cerevisiae expressing SARS-CoV PLpro, growth rescue; Potency, µM (doses to about 32.9 µM), without a hit: top-dose activity, positive = growth rescue, hits mostly activators; actives 0.19% (n = 330,000); AID 485353, 2010; calls by dose curve; also: 0% is about no effect; nearly all actives have a fitted effect of over 55% in size
# Sm TGR inh = qHTS Assay for the Inhibitors of Schistosoma Mansoni Peroxiredoxins; Schistosoma mansoni thioredoxin glutathione reductase (TGR), Q962Y6; purified TGR, DTNB reduction, TNB absorbance 405 nm; Potency, µM (titrated, usually from 114 µM), for the others: top-dose activity change, negative = inhibition, hits mostly inhibitors; actives 3% (n = 360,000); also: % is scaled to controls: 0 for no effect and ±100 for the full control effect; nearly all actives have a fitted effect of over 60% in size
#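 TGR 20 nM + NADPH 100 uM (dispensed conc.), cpd preinc 15 min RT; start with NADPH (500 uM addition) then DTNB (15 mM addition). Kinetic TNB absorbance, 405 nm filter. Four-parameter Hill fit across titration.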
# Numbers without * were called inactive; ? = inconclusive; . = not tested or not shown; [ ] = remark or other dose. Unless noted, calls follow the shape of the dose curve; as a rule, active = well fitted curve in the direction sought with a large enough effect; inconclusive = small, poorly fitted or top-dose-only effect, or another doubt; inactive = no such curve, though single readings can be large; an effect the other way counts as inactive or inconclusive. Potency is read from the fitted curve at half-maximal effect.
SMILES,Pf growth 48h,Pf growth 96h,SARS PLP yeast,Sm TGR inh
Cc1cccc(C(C)(C)C)c1OCCCCN1CCCC1,.,9.28µM*,-2.4%,-6.9%
O=S(=O)(Cc1noc(-c2ccc(Cl)cc2)n1)Cc1ccco1,8.6%,54.5%,-0.4%,50.1µM*
COc1cc2c(cc1OC)C(c1ccco1)CC(=O)N2 (stereo not drawn),9.1%,?,5.0%,8.0%
O=C(CSc1nc2c([nH]c3ccccc32)c(=O)n1-c1ccc(F)cc1)NCC1CCCO1 (stereo not drawn),.,.,.,1.3%
COc1ccc(C(=O)NNc2ncnc3c2cnn3-c2cccc(Cl)c2)cc1OC,.,.,.,5.3%
Cc1ccc(S(=O)(=O)O)cc1C,-3.3%,18.3%,.,.
CC(=O)NC(c1ccccc1)c1cc([N+](=O)[O-])c2cccnc2c1O (stereo not drawn),?,-25.5%,1.7%,-9.2%
CCc1ccccc1NC(=O)CCC(=O)N1CCSc2ccccc21,-9.6%,4.15µM*,-3.1%,1.5%
CC1(C)CC(=O)c2c(O)cc(OCC(=O)Nc3ccc(S(N)(=O)=O)cc3)cc2O1,-11.6%,?,-2.4%,-22.8%
CC(C)(C)C1CCc2c(sc(NC(=O)Cn3nnc(-c4ccccc4Cl)n3)c2C#N)C1 (stereo not drawn),.,.,.,1.4%
CCC(CC)C(=O)NCc1nc2cccnc2n1Cc1ccc(F)cc1,.,.,.,11.7%
Cc1nc(S(=O)(=O)c2ccc(Cl)cc2Cl)nc2c1CCC2,-27.7%,1.0%,6.2%,25.1µM*
Cc1ccc(S(=O)(=O)c2nc(-c3ccc(F)cc3)oc2N2CCN(c3ccccc3)CC2)cc1,.,.,.,-1.0%
CC(C)N(Cc1nccn1C)C(=O)CC1C(=O)NCCN1Cc1ccc(F)cc1 (stereo not drawn),15.6%,13.1µM*,0.4%,-32.2%
COc1ccc(Cn2nnnc2CN(Cc2cc3ccc(C)cc3[nH]c2=O)C2CCCC2)cc1,9.28µM*,4.2%[5.75 µM],2.3%,?
O=C(O)CCn1c(SCCOc2ccccc2F)nc2ccccc21,?,10.4µM*,1.8%,5.2%
Cc1cccc(CNC(=O)Cn2nc(C)n3c(cc4cc(F)ccc43)c2=O)c1,.,.,.,15.6%
COc1cc([N+](=O)[O-])ccc1NC(=O)Nn1cnnc1,11.0%,13.1µM*,0.1%,-0.3%
O=[N+]([O-])c1cccc(N=NN(CCO)c2cccc([N+](=O)[O-])c2)c1,-13.4%,.,-0.9%,-4.7%
CC1CCN(c2nc(-c3ccc(C(C)(C)C)cc3)nc3ccccc23)CC1,.,.,.,7.8%
Nc1ccc(C(=O)N2CCCC2)cc1,17.0%,-14.6%,4.2%,-2.5%
Cc1ccc(Cn2c(C)c3cnn(CC(=O)O)c(=O)c3c2C)cc1,.,.,.,-13.0%
Cc1cc(C)cc(NC(=O)Cn2cc(C(=O)c3cccs3)c3ccccc32)c1,.,.,.,5.5%
CCCN(N=Nc1cccc([N+](=O)[O-])c1)c1cccc([N+](=O)[O-])c1,-22.6%,.,-4.3%,50.1µM*
CN1CCN(S(=O)(=O)c2cccc(C(=O)Nc3cc(Cl)ccc3N3CCOCC3)c2)CC1,?,?,-0.5%,0.9%
SMILES,Pf growth 48h,Pf growth 96h,SARS PLP yeast,Sm TGR inh
O=C(CCC1CCCC1)NNC(=O)c1ccc(F)cc1,2.8%,-3.0%,-5.5%,-2.6%
FC(F)Sc1nc(-c2ccccc2)c(-c2ccccc2)n1C(F)F,-3.3%,3.29µM*,-4.7%,-2.9%
COc1ccc(N(CC(=O)N2c3ccccc3CC2C)S(=O)(=O)c2c(C)noc2C)cc1 (stereo not drawn),11.7µM*,-20.6%,7.4%,0.7%
COC(=O)C(c1ccccc1)N(Cc1cccc(CN(C(C(=O)OC)c2ccccc2)S(C)(=O)=O)c1)S(C)(=O)=O (stereo not drawn),8.28µM*,10.4µM*,9.4%,-23.7%
CC(C)N(Cc1ccccc1)C(=O)COC(=O)c1cnc(Cl)c(Cl)c1,.,.,-6.6%,.
Cc1ccc(-c2c(CN3CCN(c4cccc(C(F)(F)F)c4)CC3)csc2C)cc1,.,.,.,6.1%
Cc1ccc(CNC(=S)Nc2ccc(NS(=O)(=O)c3ccc(C)cc3)cc2)cc1,-21.2%,10.4µM*,-5.0%,-0.3%
CCCCN1C(=O)Cc2c1nc(N)c1c(N)nc(N(CCC)CCC)c(C#N)c21,4.65µM*,4.15µM*,-0.1%,0.6%
NS(=O)(=O)c1cc(C(=O)N2CCNC(=O)C2)ccc1Cl,3.5%,-3.2%,0.7%,-4.8%
CC(C)C(NC(=O)/C(=C/c1ccco1)NC(=O)c1ccc(Br)o1)C(=O)O (stereo not drawn),-1.7%,48.1%,-0.6%,35.5µM*
COc1ccc(NC(=O)C2CCN(S(=O)(=O)c3ccc4c(c3)CC(C)N4C(C)=O)CC2)c(OC)c1 (stereo not drawn),?,?,-16.5%,5.9%
CCOC(=O)C1CCCN(C(=O)c2cccc(S(=O)(=O)N(C)c3ccc(OC)cc3)c2)C1 (stereo not drawn),?,51.3%,-0.2%,-0.8%
Cc1ccc(-c2cc3nc(C)cc(C)n3n2)cc1,145.2%,56.6%,-1.1%,.
Cc1cccc(NC(=O)NCc2ccc3c(c2)cc(C)n3C)c1,?,10.4µM*,-15.0%,-13.4%
CCOC(=O)N1CCN(C(=O)c2ccc(Cl)c(NC(=O)c3cccs3)c2)CC1,10.4µM*,?,-0.7%,-22.5%
Cc1ccc(Cn2nc(C)c(C(=O)NCC(c3cccs3)N3CCOCC3)c2Cl)cc1 (stereo not drawn),11.7µM*,?,.,2.5%
COc1ccc(CNC(=O)COc2ccc(S(=O)(=O)N3CCCCC3)cc2Cl)cc1,13.1µM*,-23.9%,3.4%,8.3%
COC(/C(=N/O)c1ccc(Cl)cc1)c1ccccc1 (stereo not drawn),2.08µM*,2.33µM*,-9.4%,-1.2%
Cc1ccc(SCc2ccc(C(=O)Nc3ccccc3C(=O)NC(C)C)cc2)cc1,-4.9%,422.7%,-21.4%,-3.2%
Cn1c(=O)c2c(SCC(=O)N3CCCCC3)nc(-c3ccccc3F)nc2n(C)c1=O,5.2%,40.3%,6.6%,1.4%
COc1cccc(OC)c1C(=O)NC(=S)Nc1ccc2c(c1)C(=O)N(C)C2=O,1.65µM*,?,14.6%,-18.4%
CSc1nc2sc3c(c2c(=O)n1C1CCCCC1)CCN(C)C3,?,?,-3.3%,-28.7%
CN(Cc1ccccc1)C(=O)COC(=O)c1cc(=O)c2ccccc2o1,.,.,-0.3%,.
O=C(Cn1cc(C(F)(F)F)ccc1=O)N1CCN(S(=O)(=O)c2ccc(Cl)cc2)CC1,2.94µM*,?,0.9%,-0.4%
CCOc1ccccc1NC(=O)N1CCC(NC(=O)c2cccc(C)c2)CC1,-15.0%,0.0%,5.5%,25.1µM*
O=C(Nc1cccc(C(F)(F)F)c1)c1cc2nc(-c3ccc4c(c3)OCO4)cc(C(F)(F)F)n2n1,.,.,.,14.2%

# From PubChem
